# In all, about 5,500 compounds went through this assay and about 2,000 (36%) were called active. Inconclusive results (about 18%) are left out. The list shows a part of the results. Unmarked numbers belong to inactive results. No stated cut-off is given here; in the data, active means normalized growth mostly below about 0.91 (no sharp cut-off); inconclusive means no clear call, values can overlap the other calls; inactive means mostly above about 0.92.
# Assay: chemical genetic growth profiling, strain panel (AID 1159580);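 further: tested at 20 µM; growth read once vehicle control cultures reached saturation at 30 °C; 1 = growth at the plate median or of vehicle wells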
# Details: growth OD
compound,measurement,setting,value
CCCCOc1ccc(CC(=O)NO)cc1,normalized growth,"S. cerevisiae deletion strains, locus YJR043C, strain POL32, stronger effect = lower value",0.968
same,normalized growth,"S. cerevisiae deletion strains, locus YJR066W, strain TOR1, stronger effect = lower value",0.976
same,normalized growth,"S. cerevisiae deletion strains, locus YJR075W, strain HOC1, stronger effect = lower value",0.977
same,normalized growth,"S. cerevisiae deletion strains, locus YKL009W, strain mrt4, stronger effect = lower value",1.01
same,normalized growth,"S. cerevisiae deletion strains, locus YKL068W, stronger effect = lower value",0.999
same,normalized growth,"S. cerevisiae deletion strains, locus YKL085W, strain MDH1 (second series), stronger effect = lower value",0.998
same,normalized growth,"S. cerevisiae deletion strains, locus YKL085W, strain MDH1, stronger effect = lower value",0.998
same,normalized growth,"S. cerevisiae deletion strains, locus YKL160W, strain elf1, stronger effect = lower value",0.984
same,normalized growth,"S. cerevisiae deletion strains, locus YKL190W, strain CNB1, stronger effect = lower value",0.994
same,normalized growth,"S. cerevisiae deletion strains, locus YKR001C, strain vps1, stronger effect = lower value",0.831 (active)
same,normalized growth,"S. cerevisiae deletion strains, locus YKR026C, strain gcn3, stronger effect = lower value",0.991
same,normalized growth,"S. cerevisiae deletion strains, locus YKR091W, strain srl3, stronger effect = lower value",0.996
same,normalized growth,"S. cerevisiae deletion strains, locus YLL001W, strain dnm1, stronger effect = lower value",0.986
same,normalized growth,"S. cerevisiae deletion strains, locus YLL026W, stronger effect = lower value",0.981
same,normalized growth,"S. cerevisiae deletion strains, locus YLL041C, strain sdh2, stronger effect = lower value",0.985
same,normalized growth,"S. cerevisiae deletion strains, locus YLR027C, strain aat2, stronger effect = lower value",0.97
same,normalized growth,"S. cerevisiae deletion strains, locus YLR039C, strain RIC1, stronger effect = lower value",0.731
same,normalized growth,"S. cerevisiae deletion strains, locus YLR058C, strain SHM2, stronger effect = lower value",1
same,normalized growth,"S. cerevisiae deletion strains, locus YLR102C, strain apc9, stronger effect = lower value",1.01
same,normalized growth,"S. cerevisiae deletion strains, locus YLR113W, strain HOG1, stronger effect = lower value",0.963
same,normalized growth,"S. cerevisiae deletion strains, locus YLR221C, strain rsa3, stronger effect = lower value",0.963
same,normalized growth,"S. cerevisiae deletion strains, locus YLR258W, strain gsy2, stronger effect = lower value",0.984
same,normalized growth,"S. cerevisiae deletion strains, locus YLR262C, strain YPT6 (second series), stronger effect = lower value",0.847 (active)
same,normalized growth,"S. cerevisiae deletion strains, locus YLR262C, strain YPT6, stronger effect = lower value",0.738
same,normalized growth,"S. cerevisiae deletion strains, locus YLR268W, strain sec22, stronger effect = lower value",0.983
same,normalized growth,"S. cerevisiae deletion strains, locus YLR320W, strain mms22, stronger effect = lower value",0.958
same,normalized growth,"S. cerevisiae deletion strains, locus YLR330W, strain CHS5, stronger effect = lower value",0.988
same,normalized growth,"S. cerevisiae deletion strains, locus YLR342W, strain FKS1 (second series), stronger effect = lower value",1.01
same,normalized growth,"S. cerevisiae deletion strains, locus YLR342W, strain FKS1, stronger effect = lower value",1.01
same,normalized growth,"S. cerevisiae deletion strains, locus YLR357W, strain rsc2, stronger effect = lower value",1
same,normalized growth,"S. cerevisiae deletion strains, locus YLR370C, strain arc18, stronger effect = lower value",0.989
same,normalized growth,"S. cerevisiae deletion strains, locus YLR371W, strain rom2, stronger effect = lower value",0.999
same,normalized growth,"S. cerevisiae deletion strains, locus YLR384C, strain iki3, stronger effect = lower value",0.991
same,normalized growth,"S. cerevisiae deletion strains, locus YLR418C, strain cdc73, stronger effect = lower value",0.921
same,normalized growth,"S. cerevisiae deletion strains, locus YML016C, strain PPZ1, stronger effect = lower value",1
same,normalized growth,"S. cerevisiae deletion strains, locus YML032C, strain rad52, stronger effect = lower value",0.997
same,normalized growth,"S. cerevisiae deletion strains, locus YML120C, strain ndi1, stronger effect = lower value",0.991
same,normalized growth,"S. cerevisiae deletion strains, locus YML124C, strain tub3, stronger effect = lower value",1
same,normalized growth,"S. cerevisiae deletion strains, locus YMR058W, strain fet3, stronger effect = lower value",0.969
same,normalized growth,"S. cerevisiae deletion strains, locus YMR078C, strain ctf18, stronger effect = lower value",1
same,normalized growth,"S. cerevisiae deletion strains, locus YMR125W, strain sto1, stronger effect = lower value",0.997
same,normalized growth,"S. cerevisiae deletion strains, locus YMR129W, stronger effect = lower value",0.996
same,normalized growth,"S. cerevisiae deletion strains, locus YMR205C, strain PFK2, stronger effect = lower value",0.984
same,normalized growth,"S. cerevisiae deletion strains, locus YMR223W, strain ubp8, stronger effect = lower value",1
same,normalized growth,"S. cerevisiae deletion strains, locus YMR231W, strain pep5, stronger effect = lower value",1
same,normalized growth,"S. cerevisiae deletion strains, locus YMR307W, strain GAS1, stronger effect = lower value",0.998
same,normalized growth,"S. cerevisiae deletion strains, locus YNL067W, strain RPL9B, stronger effect = lower value",0.976
same,normalized growth,"S. cerevisiae deletion strains, locus YNL071W, strain lat1, stronger effect = lower value",0.992
same,normalized growth,"S. cerevisiae deletion strains, locus YNL183C, strain NPR1, stronger effect = lower value",0.97
same,normalized growth,"S. cerevisiae deletion strains, locus YNL209W, strain ssb2, stronger effect = lower value",1.01
same,normalized growth,"S. cerevisiae deletion strains, locus YNL233W, strain BNI4, stronger effect = lower value",0.966
same,normalized growth,"S. cerevisiae deletion strains, locus YNL248C, strain rpa49, stronger effect = lower value",0.968
same,normalized growth,"S. cerevisiae deletion strains, locus YNL250W, strain rad50, stronger effect = lower value",1
same,normalized growth,"S. cerevisiae deletion strains, locus YNL271C, strain bni1, stronger effect = lower value",1.01
same,normalized growth,"S. cerevisiae deletion strains, locus YNL298W, strain CLA4, stronger effect = lower value",1.01
same,normalized growth,"S. cerevisiae deletion strains, locus YNL307C, strain MCK1, stronger effect = lower value",0.999
same,normalized growth,"S. cerevisiae deletion strains, locus YNL322C, strain KRE1 (second series), stronger effect = lower value",0.997
same,normalized growth,"S. cerevisiae deletion strains, locus YNR049C, strain mso1, stronger effect = lower value",0.995
same,normalized growth,"S. cerevisiae deletion strains, locus YNR052C, strain pop2, stronger effect = lower value",1.01
same,normalized growth,"S. cerevisiae deletion strains, locus YOL006C, strain TOP1, stronger effect = lower value",0.887
same,normalized growth,"S. cerevisiae deletion strains, locus YOL012C, strain htz1",1.47
same,normalized growth,"S. cerevisiae deletion strains, locus YOL147C, strain pex11, stronger effect = lower value",1
same,normalized growth,"S. cerevisiae deletion strains, locus YOR001W, strain rrp6, stronger effect = lower value",1.01
same,normalized growth,"S. cerevisiae deletion strains, locus YOR061W, strain CKA2, stronger effect = lower value",0.985
same,normalized growth,"S. cerevisiae deletion strains, locus YOR069W, strain VPS5, stronger effect = lower value",0.997
same,normalized growth,"S. cerevisiae deletion strains, locus YOR070C, strain gyp1, stronger effect = lower value",0.999
same,normalized growth,"S. cerevisiae deletion strains, locus YOR080W, strain dia2, stronger effect = lower value",0.995
same,normalized growth,"S. cerevisiae deletion strains, locus YOR083W, strain WHI5, stronger effect = lower value",0.982
same,normalized growth,"S. cerevisiae deletion strains, locus YOR106W, strain vam3, stronger effect = lower value",0.971
same,normalized growth,"S. cerevisiae deletion strains, locus YOR136W, strain idh2, stronger effect = lower value",1.01
same,normalized growth,"S. cerevisiae deletion strains, locus YOR144C, strain elg1, stronger effect = lower value",1
same,normalized growth,"S. cerevisiae deletion strains, locus YOR184W, strain ser1, stronger effect = lower value",0.999
same,normalized growth,"S. cerevisiae deletion strains, locus YOR231W, strain MKK1, stronger effect = lower value",1
same,normalized growth,"S. cerevisiae deletion strains, locus YOR265W, strain rbl2, stronger effect = lower value",0.997
same,normalized growth,"S. cerevisiae deletion strains, locus YOR270C, strain vph1, stronger effect = lower value",0.989
same,normalized growth,"S. cerevisiae deletion strains, locus YOR290C, strain snf2, stronger effect = lower value",0.989
same,normalized growth,"S. cerevisiae deletion strains, locus YOR316C, strain cot1, stronger effect = lower value",1.01
same,normalized growth,"S. cerevisiae deletion strains, locus YPL051W, strain arl3, stronger effect = lower value",0.961
same,normalized growth,"S. cerevisiae deletion strains, locus YPL078C, strain atp4, stronger effect = lower value",1
same,normalized growth,"S. cerevisiae deletion strains, locus YPL106C, strain sse1, stronger effect = lower value",1.08
same,normalized growth,"S. cerevisiae deletion strains, locus YPL240C, strain hsp82, stronger effect = lower value",1
same,normalized growth,"S. cerevisiae deletion strains, locus YPL241C, strain CIN2, stronger effect = lower value",0.994
same,normalized growth,"S. cerevisiae deletion strains, locus YPL256C, strain CLN2, stronger effect = lower value",1.02
same,normalized growth,"S. cerevisiae deletion strains, locus YPR119W, strain clb2, stronger effect = lower value",1.01
same,normalized growth,"S. cerevisiae deletion strains, locus YPR141C, strain kar3, stronger effect = lower value",1
same,normalized growth,"S. cerevisiae deletion strains, locus YPR163C, strain tif3, stronger effect = lower value",1.01
same,normalized growth,"S. cerevisiae deletion strains, locus YPR167C, strain met16, stronger effect = lower value",1.01
same,normalized growth,"S. cerevisiae deletion strains, strain wtn01, stronger effect = lower value",0.988
same,normalized growth,"S. cerevisiae strains, strain wild type, stronger effect = lower value",0.992

# From PubChem BioAssay AID1159580 (chemical genetic matrix, 2015)
